A selection: hits, their analogues and other compounds. The true share with any hit is near 17%.
TGFb inhibitor: blocks TGF-b signaling | HepG2 CAGA-GFP TGF-b/SMAD3 reporter, GFP fluorescence, 18 h; TGF-beta stimulated, 500 pg/mL final | Potency, µM (top dose mostly 46.1 µM), inactives show at the top dose activity, negative = inhibition, most hits filed as inhibitors | hit rate 1.2% among 410,000 | AID 588855; note: % is set by controls: 0 for no effect and ±100 for the full control effect; nearly all actives have a fitted effect of over 65% in size
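TGF-beta reporter screen: HEPG2 CAGA-GFP, 1% FBS, 500 pg/mL TGF-beta final, 18 h; per-cell GFP summed per well; curves fitted and categorized by class.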
HT1080 IDH1KD tx: toxicity to HT-1080 IDH1 knockdown cells (counter line); HT-1080 IDH1 knockdown viability, ATP luminescence, 48 h; Potency, µM (doses to about 46.1 µM), for the others: at the top dose activity, negative = toxicity, most hits filed as cytotoxic; hit rate 2% among 360,000; AID 686971;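 note: 0% = DMSO wells and -100% = cell-free medium wells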
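Luminescent ATP read-out (CellTiter-Glo, 10 min at room temperature) after 48 h compound exposure at 37 °C gave viability of IDH1-knockdown HT-1080 cells. Activity was normalised to DMSO and cell-free wells, then fitted as concentration-response curves.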
DT40 TDP1 no CPT: qHTS for Inhibitors of human tyrosyl-DNA phosphodiesterase 1 (TDP1): qHTS in cells in absence of CPT; DT40 Tdp1-/- hTDP1 cells, no CPT, ATP luminescence, 48 h; Potency, µM (highest dose often 46.2 µM), for the others: top-dose activity change, negative = growth inhibition, most hits filed as inhibitors; hit rate 15% among 420,000; note: % is set by controls: 0 for no effect and ±100 for the full control effect; nearly all actives have a fitted effect of over 55% in size
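Camptothecin absent (DMSO only). Human TDP1-complemented DT40 knockout cells, 400 cells/well, 37 °C for minimum 48 hr; ATP measured via CellTiter-Glo, 30 min dark incubation, luminescence.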
TDP1 cell CPT: growth inhibition of DT40 Tdp1-/-;hTDP1 cells with camptothecin (screen for TDP1 inhibitors); chicken DT40 Tdp1-/-;hTDP1 cells + 20 nM CPT, ATP luminescence, 48 h; Potency, µM (series often up to 46.2 µM), without a hit: top-dose activity change, negative = growth inhibition, usual class: inhibitors; AID 686979; hit rate 12% among 420,000; note: % is set by controls: 0 for no effect and ±100 for the full control effect; nearly all actives have a fitted effect of over 55% in size
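Chicken DT40 Tdp1-/- cells complemented with human TDP1, 400 cells/well, exposed to compounds plus 20 nM camptothecin for at least 48 h at 37 C; viability read as ATP content by CellTiter-Glo luminescence.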
HepG2 tox: HepG2 cytotoxicity, counter-screen for TGF-b inhibitors; HepG2 CAGA-GFP viability, ATP luminescence, 18 h; Potency, µM (highest dose often 46.1 µM), for the others: top-dose activity change, negative = cytotoxicity, actives largely listed as cytotoxic; hit rate 0.76% among 410,000; AID 588856
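CellTiter-Glo luminescence gave cytotoxicity after 18 hours at 37 degrees C. The cells were HepG2 CAGA-GFP in 1% FBS DMEM, stimulated with 500 pg/mL TGF-beta after compound addition. %Activity was normalised to no-cell wells (complete cell-killing) and DMSO (no toxicity), and curves were fitted and classified.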
HT1080NT lethal: kills 2HG-producing HT-1080-NT fibrosarcoma cells. hit rate 1.6% among 360,000. HT-1080-NT fibrosarcoma viability, CellTiter-Glo ATP luminescence, 48 h. Potency, µM (doses to about 46.1 µM), without a hit: at the highest dose activity, negative = less viability, actives largely listed as cytotoxic. AID 686970;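 note: NT is the 2HG producing partner of a matched IDH1 knockdown line; 0% = DMSO-treated cells and -100% = media-only wells without cells; nearly all actives have a fitted effect of over 55% in size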
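Viability by CellTiter-Glo luminescence after 48 h compound exposure at 37C of HT-1080-NT cells (750/well, RPMI, 5% FBS). % activity scaled between DMSO wells and medium-only wells, then curve-fitted and categorized by curve class.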
The depositor's hits bear a star; [ ] = dose if it differs, or a comment. Calls come from the whole dose curve; as a rule, active = well fitted curve in the direction sought with a large enough effect; inconclusive = small, poorly fitted or top-dose-only effect, or another doubt; inactive = no such curve, though single readings can be large; an effect the other way counts as inactive or inconclusive. Potency is the fitted concentration of half-maximal effect.

`O=S(=O)(c1cccc(C(F)(F)F)c1)N1CCN(S(=O)(=O)c2ccc3c(c2)OCCO3)CC1` gave TGFb inhibitor inconclusive and HepG2 tox -2%.
For CN(C)CCNC(=O)c1cccc(-c2cnc3c(NC=O)cc(-c4ccc(F)cc4)cn23)c1 the results were TGFb inhibitor inconclusive, HT1080 IDH1KD tx 23µM*, DT40 TDP1 no CPT 5.2µM*, TDP1 cell CPT 4.6µM*, HepG2 tox 11µM* and HT1080NT lethal inconclusive.
Cc1ccc(S(=O)(=O)N2CCN(CC(=O)NC3CCCc4ccccc43)CC2)cc1C (configuration not stated) was read as TGFb inhibitor inconclusive, HT1080 IDH1KD tx -15%, DT40 TDP1 no CPT 18µM*, TDP1 cell CPT inconclusive, HepG2 tox 0% and HT1080NT lethal -3%.
For CC(C)c1ccc(-c2c(C#N)c(N)nc(SCC(=O)N3CCCCC3)c2C#N)cc1 the results were TGFb inhibitor inconclusive, HT1080 IDH1KD tx -3%, DT40 TDP1 no CPT inconclusive, TDP1 cell CPT 9.2µM*, HepG2 tox -4% and HT1080NT lethal -20%.
For COc1ccccc1CNC(=O)C1CCN(S(=O)(=O)c2ccc3c(c2)CCCN3C(C)=O)CC1 the results were TGFb inhibitor -13%, DT40 TDP1 no CPT inconclusive, TDP1 cell CPT inconclusive and HepG2 tox -1%.
`Cc1cccc(C)c1NC(=O)CN(CC(=O)O)CC(=O)O` gave DT40 TDP1 no CPT -3% and TDP1 cell CPT -6%.
For CN(C)CCNC(=O)c1c(NC(=O)c2ccccc2)sc2c1CCCC2 the results were TGFb inhibitor inconclusive, HT1080 IDH1KD tx -12%, DT40 TDP1 no CPT 26µM*, TDP1 cell CPT inconclusive, HepG2 tox -32% and HT1080NT lethal -11%.
For CC(=O)c1ccc(OCC(=O)N2CCCCC2)cc1 the results were DT40 TDP1 no CPT 5% and TDP1 cell CPT 3%.
For O=C(CSc1nccn1-c1ccc(Cl)cc1)N1CCCc2ccccc21 the results were TGFb inhibitor -28%, HT1080 IDH1KD tx 0%, DT40 TDP1 no CPT 15µM*, TDP1 cell CPT inconclusive, HepG2 tox 2% and HT1080NT lethal 0%.
For COc1ccccc1-c1noc2c1C(=O)N(C(=O)OC(C)(C)C)CC2 the results were TGFb inhibitor 9%, HT1080 IDH1KD tx -7%, DT40 TDP1 no CPT -7%, TDP1 cell CPT -8%, HepG2 tox -4% and HT1080NT lethal 3%.
Screening Cc1csc(N/N=C/c2ccccn2)n1 returned TGFb inhibitor inconclusive, HT1080 IDH1KD tx inconclusive, DT40 TDP1 no CPT 0.46µM*, TDP1 cell CPT 0.58µM*, HepG2 tox -27% and HT1080NT lethal inconclusive.
COc1ccccc1NC(=O)c1cc2c(=O)oc3ccc(C)cc3c2s1 was read as TGFb inhibitor -1%, DT40 TDP1 no CPT inconclusive, TDP1 cell CPT -6% and HepG2 tox 4%.
Screening COc1cccc(-c2cnc(C(O)c3ccc(OC)c(F)c3)[nH]2)c1 (configuration not stated) returned TGFb inhibitor 8%, HT1080 IDH1KD tx 11%, DT40 TDP1 no CPT -17%, TDP1 cell CPT inconclusive, HepG2 tox -25% and HT1080NT lethal 23%.
Screening Cc1cc(NC(=O)c2cccc(C(=O)Nc3cc(C)on3)n2)no1 returned TGFb inhibitor 2%, HT1080 IDH1KD tx -25%, DT40 TDP1 no CPT 0.65µM*, TDP1 cell CPT 0.18µM*, HepG2 tox -24% and HT1080NT lethal -16%.
CC(=O)N1CCc2cc(CNS(=O)(=O)c3ccc(F)cc3)ccc21 was read as TGFb inhibitor -12%, DT40 TDP1 no CPT -23%, TDP1 cell CPT 1% and HepG2 tox -1%.
Screening COc1cccc(/C=N/n2c(C)nc3ccccc3c2=O)c1O returned TGFb inhibitor -19%, HT1080 IDH1KD tx -8%, DT40 TDP1 no CPT -15%, TDP1 cell CPT -6%, HepG2 tox -29% and HT1080NT lethal -13%.
For CC(=O)Nc1ccc(S(=O)(=O)Nc2cccc3cccnc23)cc1 the results were TGFb inhibitor 0%, HT1080 IDH1KD tx -12%, DT40 TDP1 no CPT -20%, TDP1 cell CPT -4%, HepG2 tox -28% and HT1080NT lethal 5%.
Screening Cc1ccc(S(=O)(=O)c2nnn3c2nc(NCc2ccccc2Cl)c2sccc23)cc1 returned TGFb inhibitor 40%, DT40 TDP1 no CPT inconclusive, TDP1 cell CPT inconclusive and HepG2 tox -3%.
Screening Cc1ccc(S(=O)(=O)N(C)C)cc1NC(=S)Nc1ccc2[nH]c(=O)[nH]c2c1 returned TGFb inhibitor -6%, HT1080 IDH1KD tx -4%, DT40 TDP1 no CPT -1%, TDP1 cell CPT 4%, HepG2 tox -3% and HT1080NT lethal -2%.
O=C(NC1CC1)C1Nc2ccc(OC(F)(F)F)cc2C2C=CCC12 (configuration not stated) was read as TGFb inhibitor -10%, HT1080 IDH1KD tx -6%, DT40 TDP1 no CPT 13µM*, TDP1 cell CPT inconclusive, HepG2 tox -18% and HT1080NT lethal 0%.
`Cc1ccc(Cl)cc1NC(=O)COCc1cc(-c2ccco2)on1` gave TGFb inhibitor 0%, DT40 TDP1 no CPT inconclusive, TDP1 cell CPT -21% and HepG2 tox -11%.
Screening N#Cc1c2c(c(Nc3ccc(F)cc3)n3c1nc1ccccc13)CCCC2 returned TGFb inhibitor inconclusive, HT1080 IDH1KD tx -24%, DT40 TDP1 no CPT 18µM*, TDP1 cell CPT 16µM*, HepG2 tox -29% and HT1080NT lethal -2%.
Screening CC(C)(Oc1ccc(C2CCCc3ccccc32)cc1)C(=O)O (configuration not stated) returned DT40 TDP1 no CPT -9% and TDP1 cell CPT 0%.
`Cc1ccc2[nH]c(=O)c(CN(Cc3ccco3)C(=O)c3ccncc3)cc2c1` gave TGFb inhibitor 2%, HT1080 IDH1KD tx inconclusive, DT40 TDP1 no CPT 10µM*, TDP1 cell CPT 10µM*, HepG2 tox -4% and HT1080NT lethal inconclusive.
Cc1ncc(S(=O)(=O)C(C)(C)C)c(N)n1 was read as TGFb inhibitor 0%, HT1080 IDH1KD tx 12%, DT40 TDP1 no CPT 6%, TDP1 cell CPT 11%, HepG2 tox -17% and HT1080NT lethal 15%.
